Data as given in PubChem BioAssay AID504569 (NMMLSC, 2011).
Potency and affinity values are given separately. The source made the active and inactive calls.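 The calls were made as follows: active = activity score above a set limit, rewarding a half-maximal dose under 10 µM and fitted response height over 20%; inactive = the rest.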

Molecular target: ATP-dependent translocase ABCB1 (Homo sapiens) (UniProt P08183)
Experiment: P-gp JC-1 efflux blockade concentration-response – Jurkat-DNR cells, flow cytometry, set 2, dose response (AID 504569)
Conditions: series mostly up to 50 µM; inhibition: at the top concentration

ATP-dependent translocase ABCB1 (Homo sapiens), sequence (P08183 whole entry, looked up): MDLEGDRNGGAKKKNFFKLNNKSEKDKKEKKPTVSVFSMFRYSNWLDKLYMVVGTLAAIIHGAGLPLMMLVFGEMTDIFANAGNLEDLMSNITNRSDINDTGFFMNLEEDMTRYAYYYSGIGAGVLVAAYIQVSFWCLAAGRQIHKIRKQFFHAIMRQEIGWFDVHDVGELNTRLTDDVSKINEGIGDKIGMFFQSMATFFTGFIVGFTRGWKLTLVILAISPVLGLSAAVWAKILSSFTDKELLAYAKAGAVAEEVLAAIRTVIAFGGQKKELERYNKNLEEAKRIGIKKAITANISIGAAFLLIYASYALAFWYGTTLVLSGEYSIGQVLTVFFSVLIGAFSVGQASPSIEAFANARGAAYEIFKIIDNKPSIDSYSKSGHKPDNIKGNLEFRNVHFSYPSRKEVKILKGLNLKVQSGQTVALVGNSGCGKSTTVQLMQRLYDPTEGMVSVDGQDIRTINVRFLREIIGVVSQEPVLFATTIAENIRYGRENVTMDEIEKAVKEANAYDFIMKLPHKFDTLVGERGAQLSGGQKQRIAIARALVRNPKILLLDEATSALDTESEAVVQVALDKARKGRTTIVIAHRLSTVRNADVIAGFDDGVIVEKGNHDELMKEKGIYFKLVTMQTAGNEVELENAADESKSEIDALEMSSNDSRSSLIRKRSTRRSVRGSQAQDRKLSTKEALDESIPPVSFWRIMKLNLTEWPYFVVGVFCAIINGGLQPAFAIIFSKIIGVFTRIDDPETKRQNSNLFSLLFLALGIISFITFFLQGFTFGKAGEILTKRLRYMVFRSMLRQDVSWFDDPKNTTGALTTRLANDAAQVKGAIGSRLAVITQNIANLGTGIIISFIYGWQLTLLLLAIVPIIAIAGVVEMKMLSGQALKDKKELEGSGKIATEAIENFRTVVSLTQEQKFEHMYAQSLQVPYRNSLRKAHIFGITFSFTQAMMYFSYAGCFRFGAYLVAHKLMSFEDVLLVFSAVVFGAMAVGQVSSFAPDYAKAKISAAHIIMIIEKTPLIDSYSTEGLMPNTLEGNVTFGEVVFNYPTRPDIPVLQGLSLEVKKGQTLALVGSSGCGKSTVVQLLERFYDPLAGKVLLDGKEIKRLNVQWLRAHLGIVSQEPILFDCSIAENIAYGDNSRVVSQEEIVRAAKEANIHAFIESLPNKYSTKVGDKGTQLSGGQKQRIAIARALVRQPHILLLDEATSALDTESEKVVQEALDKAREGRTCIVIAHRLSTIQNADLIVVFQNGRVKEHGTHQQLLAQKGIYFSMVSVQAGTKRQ

inhibition, inactive:
O=S(=O)(c1ccccc1)N1CCN(c2cc(-c3ccccc3)nc3cc(-c4cccc(Cl)c4)nn23)CC1 5.5%, Cc1nc2cc(-c3cccs3)nn2c(N2CCN(C(=O)c3ccco3)CC2)c1C 11.9%, CC(=O)N1CCN(c2c(C)c(C)nc3cc(-c4ccc(Cl)cc4)nn23)CC1 27.8%
